± gives the standard deviation. In all, about 3,700 sequences were measured (“pre-steady-state target cleavage rate”: median about 0.02, highest 2% from about 0.23 on). The full list was thinned out, with the highest values kept by preference. A value given as a limit tells only on which side of the number the result lay.

This assay relates to MILI (PIWIL2) piRISC loaded with Kctd7 piRNA (26 nt). As to the kind of experiment: pre-steady-state target cleavage rate (min^-1); MIWI and MILI are mouse PIWI proteins and EfPiwi is from a freshwater sponge; tags in brackets are library labels; higher = faster piRNA-guided slicing of the target. The following applies: guide: Kctd7 piRNA 5'p-UGUUAAUCUCUCAGAGAAGGUGACAG; auxiliary factor: 500 nM mouse GTSF1. The protocol:
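Cleave-'n-Seq: a library of target RNAs (target site embedded in constant flanks, ACAGCATTCCGCGTTAGTGATATCCG... 5' flank; DNA-blocked outside the site) at 0.1 nM was incubated with 1 nM active mouse MILI or MIWI piRISC (synthetic 5'-monophosphorylated piRNA guide) with or without 500 nM mouse GTSF1 at 33 °C for 1 min to 16 h. Uncleaved targets were sequenced and normalised to non-target controls, and the pooled three trials were fitted to a burst-and-steady-state model to give the pre-steady-state cleavage rate (min^-1; k3 is constrained to at most 1e-4). Sequence is the target site only; target names encode pairing extent (gX:gY) and contiguous / 1-mismatch / 2-mismatch / bulge geometry. Fits with R² ≤ 0 are excluded.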
As to UAGUGACACACCUUCUCUGAGAAAUUAACA, the “pre-steady-state target cleavage rate” value came to 0.219 ± 0.035.
The result for UAGUGACACAGGUUCUCUGAGAGAUUAACA reads 0.0267 ± 0.0054; that for UAGUGAGUCACCUUCCUCUGAGAGAUUAACA, 0.148 ± 0.019; that for UAGUGUGUCACCUUCUCUGUGAGUUUAACA, 0.0386 ± 0.0085.
The figure for UAGUGACAGUGCUUCUCUGAGAGAAUUAACA is 0.0127 ± 0.0041; for UAGUGUCUCACCUUCUCUGAGAGAUUAUGA it is 0.0163 ± 0.0063; for UAGUGACAGUCCUUCUCUGAUGAGAUUAACA it is 0.00278 ± 0.0025.
The result for UAGUCUGUCACCUUCUCUGAGAAUUAACA reads 0.0747 ± 0.031; that for UAGUGAGUCACCUUCUCUGAGAGUUAACA, 0.253 ± 0.077.
In the case of UAGUCUCUCACCUUCUCUGAGUGAUUAACA, the “pre-steady-state target cleavage rate” value is 0.00476 ± 0.0037.
The figure for UAGUGACAGACCUUGUCUGACAGAUUAACA is 0.0121 ± 0.0036; for UAGUGUGUCACCUUCUCUGAGAGAUCUAACA it is 0.306 ± 0.071.
The result for UAGUGACAGUCCUUGUGUGAGAGAUUAACA reads 0.0291 ± 0.0078.
The figure for UAGUGUGUCACCUUCUCUGAGAGUUUAACA is 0.316 ± 0.078; for UAGUGUGUCACCUUCUCUGAGAGAUUAAAA it is 0.108 ± 0.022.
Turning to UAGUGAGUCACCUUCUCUGCGAGAUUAACA, the “pre-steady-state target cleavage rate” value was 0.0952 ± 0.015.
The figure for UAGUCUGUCCACCUUCUCUGAGAGAUUAACA is 0.15 ± 0.018; for UAGUGACAGACCUUCUCUGAGACGAUUAACA it is 0.0176 ± 0.0081; for UAGUCUCUCACCUUCUCUGAGAGAUAAACA it is 0.0206 ± 0.0076.
The result for UAGUGAGUCACCUUCCCUGAGAGAUUAACA reads 0.394 ± 0.074.
The result for UAGUCUGUCACCUUCUCUGAGAGAUUCAACA reads 0.324 ± 0.061; that for UAGUGAGUCACCUUCUCUGAGAGAUUGACA, 0.208 ± 0.042; that for UAGUGACAGACCUUCUCUGAGAGGUUAACA, 0.221 ± 0.058.
On to UAGUCUGUCACCUUCUCUGAGAGAUUAAA, for which the “pre-steady-state target cleavage rate” value worked out at 0.13 ± 0.026.
As for UAGUGUGUCACCUUCUCUGAGAGAUUGACA, the “pre-steady-state target cleavage rate” value worked out at 0.25 ± 0.063.
Regarding UAGUCUGUCACCUUCUCUGAGAGAUUAAAA, the “pre-steady-state target cleavage rate” value is 0.12 ± 0.031.
The result for UAGUCUGUCACCUUCUCUGAGAGAGUUAACA reads 0.297 ± 0.035.
The figure for UAGUGAGUCACCUUCUCUGAGAGUAUUAACA is 0.158 ± 0.019; for UAGUGUGUCACCUUCUCUGAGAGCAUUAACA it is 0.17 ± 0.022.
The result for UAGUGAGUCACCUUCUCUGUGAGAUAAACA reads 0.0242 ± 0.0096.
On to UAGUGACAGUGGAAGAGAGAGAGAUUGAACA, for which the “pre-steady-state target cleavage rate” value is less than 0.0001.
The result for “UAGUCUGUCACCUUCUCUGAGAGAUUAACU [g2:g26:cont:t1U]” reads 0.244 ± 0.026; that for “UAGUGUGUCACCUUCUCUGAGAGAUUAACC [g2:g25:cont:t1C]”, 0.202 ± 0.014; that for UAGUGAGUCACCUUCUCUGAGAGAUUACACA, 0.187 ± 0.038.
For UAGUGUGCACCUUCUCUGAGAGAUUAACA, the “pre-steady-state target cleavage rate” value was 0.196 ± 0.024.
The figure for UAGUGACUCACCUUCUCUGAGAGUUAAACA is 0.0666 ± 0.014; for UAGUGGGUCACCUUCUCUGAGAGAUUAACA it is 0.175 ± 0.01.
On to UAGUGACAGUGCUUCUCUGAGAAAUUAACA, for which the “pre-steady-state target cleavage rate” value was 0.00916 ± 0.0047.
For the sequence UAGUCUGUCACCUUCUCUGAGAGACUAACA, the “pre-steady-state target cleavage rate” value is 0.149 ± 0.027.
Regarding UAGUCUCUCACCAUCUCUGAGAGAUUAACA, the “pre-steady-state target cleavage rate” value was determined as 0.0256 ± 0.0069.
For the sequence UAGUGUGUCACCUUCUCGAGAGAUUAACA, the “pre-steady-state target cleavage rate” value turned out to be 0.0644 ± 0.013.
The figure for UAGUGACAGUCCUUCUCUGAGUCAUUAAGA is less than 0.0001; for UAGUGUGUCACCAUCUCUGAGAGAUUUACA it is 0.158 ± 0.033; for UAGUGACUCAUCCUUCUCUGAGAGAUUAACA it is 0.0582 ± 0.0061.
For the sequence UAGUCUGUCACCUUGUCUGAGAGAUUAACA, the “pre-steady-state target cleavage rate” value was found to be 0.133 ± 0.016.
The figure for UAGUGACACACCUUCUCAGAGAGAUUAUGA is 0.0269 ± 0.01; for UAGUCUGUCACCUUCCUGAGAGAUUAACA it is 0.0844 ± 0.028; for UAGUGACUCACCUUCUCUGAGAGAUGUAACA it is 0.172 ± 0.028.
The figure for UAGUGACACAGCUUCUCUGUGAGAUUAACA is 0.0271 ± 0.0057.
Consider UAGUGUGUCACCUUCUCUGAGAGAUUAAGA, for which the “pre-steady-state target cleavage rate” value turned out to be 0.145 ± 0.036.
The figure for UAGUCUGACACCUUCUCUGAGAGUUUAACA is 0.109 ± 0.016; for UAGUGAGUCACCUUCUCUGAGAGAAUUAACA it is 0.318 ± 0.059.
The result for UAGUGUGUCACCUUCUCUGAGAGUAAAACA reads 0.194 ± 0.057.
The result for UAGUGUGUCACCUUCUCUGAGAAUUAACA reads 0.0848 ± 0.036.
Turning to UAGUCAGUCACCAUCUCUGAGAGAUUAACA, the “pre-steady-state target cleavage rate” value stood at 0.171 ± 0.0086.
For UAGUGAGUCACCUUCUUGAGAGAUUAACA, the “pre-steady-state target cleavage rate” value stood at 0.0386 ± 0.014.
As to UAGUGUGUCACCUUCUGUGAGAGUUUAACA, the “pre-steady-state target cleavage rate” value came to 0.0964 ± 0.027.
Consider UAGUGUGUCACCUUCUCUGAGAGAGUUAACA, for which the “pre-steady-state target cleavage rate” value was found to be 0.259 ± 0.046.
The result for UAGUGACACAGGUUCUCUGAGAGAUUAAGA reads 0.00675 ± 0.0025; that for UAGUGAGUGACCUUCUCUGAGAGAUUAUGA, 0.0378 ± 0.011.
As to “UAGUGACAGUGCUUCUCUGAGAGAUUAACC [g2:g19:cont:t1C]”, the “pre-steady-state target cleavage rate” value was found to be 0.0223 ± 0.0053.
The result for UAGUGACACACCUUCUCUGAGAGAUUCACA reads 0.258 ± 0.057; that for UAGUCUCUCACCUUCUCUGAGAGUUUAACA, 0.183 ± 0.024; that for UAGUGAGUCACCUUCUCUGAGAGAUUAUCA, 0.197 ± 0.037.
The result for UAGUGACAGUGCUUCUCUGAGACAUAAACA reads less than 0.0001; that for UAGUCUGUCACCUUCUCUCUGAGAUUAACA, 0.00967 ± 0.0028.
Regarding UAGUGAGUGACCUUCUCUGAGACAUUAACA, the “pre-steady-state target cleavage rate” value was determined as 0.0267 ± 0.0076.
The result for UAGUCUGUCACCUUCUCUGAGAGUAUUAACA reads 0.173 ± 0.013; that for UAGUGACACAGCUUCUCUGAGAGAUAAACA, 0.0211 ± 0.0068; that for UAGUGUGUCACCUUCCCUGAGAGAUUAACA, 0.301 ± 0.056.
The result for UAGUCUGUCACCUUCUUUGAGAGAUUAACA reads 0.259 ± 0.019; that for UAGUGAGUCACCUUCUCUGAGAGAUUACA, 0.153 ± 0.033.
UAGUGACUCACCUUGCUCUGAGAGAUUAACA: the “pre-steady-state target cleavage rate” value came out at 0.048 ± 0.016.
For UAGUGUGUCAGCUUCUCAGAGAGAUUAACA, the “pre-steady-state target cleavage rate” value was found to be 0.0938 ± 0.0081.
For the sequence UAGUGACACAACCUUCUCUGAGAGAUUAACA, the “pre-steady-state target cleavage rate” value worked out at 0.155 ± 0.018.
The result for UAGUGAGUGACCUUCUCUGAGAGAUUAACA reads 0.157 ± 0.0097; that for UAGUGUGUCACCAUCUCUGAGAGAUUAUGA, 0.0243 ± 0.0082; that for UAGUCUGUCACCUUCUCUCAGAGAUUAACA, 0.064 ± 0.0081.
The result for UAGUGUGCCACCUUCUCUGAGAGAUUAACA reads 0.227 ± 0.023; that for UAGUGACAGUCCUUCUCUGUGAGAUUAACA, 0.033 ± 0.0057; that for UAGUGUGUCACCUUCUCUGAGAGAUAUUCA, 0.143 ± 0.047.
The result for UAGUGACUCACCUAGUCUGAGAGAUUAACA reads 0.0896 ± 0.0089.

The record behind these values is the supplement of paper PMC10338343.
